Source: PubChem BioAssay (National Center for Advancing Translational Sciences (NCATS))
IL1B secr inh: inhibitors of inflammasome signaling (IL-1 beta secretion). THP-1 LPS/ATP IL-1B secretion, AlphaLISA, 16 h; active compounds read low. activity change, % at 57.5 µM. hit rate 4.7% among 360,000. AID 743279; in the data active means activity change below about -50%; inconclusive means mostly about -30% to -49%
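Secreted IL-1B measured by AlphaLISA bead assay after 16 h compound exposure of THP-1 cells; compounds (final up to 57.5 uM) added 1 h before LPS (250 ng/mL) and ATP (1.25 mM) stimulation; lower signal means less secretion.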
HT1080 IDH1KD tx: toxicity to HT-1080 IDH1 knockdown cells (counter line). HT-1080 IDH1 knockdown viability, ATP luminescence, 48 h. hit rate 2% among 360,000. Potency, µM (doses to about 46.1 µM), for the others: top-dose activity, negative = toxicity, usual class: cytotoxic. AID 686971;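 further: potency means the concentration at half of the fitted maximal effect; 0% = DMSO wells and -100% = cell-free medium wells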
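% activity derives from luminescence (CellTiter-Glo), normalised to DMSO and no-cell wells. HT-1080-IDH1KD cells, 750/well, had 48 h compound exposure at 37 °C.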
HT1080-NT tox: kills 2HG-producing HT-1080-NT fibrosarcoma cells; Potency, µM (highest dose often 46.1 µM), inactives show at the highest dose activity, negative = less viability, hits mostly cytotoxic; HT-1080-NT fibrosarcoma viability, CellTiter-Glo ATP luminescence, 48 h; AID 686970; hit rate 1.6% among 360,000;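 further: NT is the 2HG producing partner of a matched IDH1 knockdown line; potency means the concentration at half of the fitted maximal effect; 0% = DMSO-treated cells and -100% = media-only wells without cells; nearly all actives have a fitted effect of over 55% in size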
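HT-1080-NT fibrosarcoma cells (2HG-overproducing), 750 cells/well in RPMI with 5% FBS, dosed after 2 h and incubated 48 h at 37C. CellTiter-Glo luminescence normalized to DMSO and no-cell wells; concentration-response curves fitted and classed.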
12-LOX inh: inhibitors of human 12S-lipoxygenase ALOX12 | P18054 | purified 12hLO, xylenol orange hydroperoxide absorbance | Potency, µM (top dose mostly 108 µM), for inactives: at the highest dose activity change, negative = inhibition, usual class: inhibitors | hit rate 1.1% among 580,000; further: potency means the concentration at half of the fitted maximal effect
Target sequence (P18054 whole entry, looked up): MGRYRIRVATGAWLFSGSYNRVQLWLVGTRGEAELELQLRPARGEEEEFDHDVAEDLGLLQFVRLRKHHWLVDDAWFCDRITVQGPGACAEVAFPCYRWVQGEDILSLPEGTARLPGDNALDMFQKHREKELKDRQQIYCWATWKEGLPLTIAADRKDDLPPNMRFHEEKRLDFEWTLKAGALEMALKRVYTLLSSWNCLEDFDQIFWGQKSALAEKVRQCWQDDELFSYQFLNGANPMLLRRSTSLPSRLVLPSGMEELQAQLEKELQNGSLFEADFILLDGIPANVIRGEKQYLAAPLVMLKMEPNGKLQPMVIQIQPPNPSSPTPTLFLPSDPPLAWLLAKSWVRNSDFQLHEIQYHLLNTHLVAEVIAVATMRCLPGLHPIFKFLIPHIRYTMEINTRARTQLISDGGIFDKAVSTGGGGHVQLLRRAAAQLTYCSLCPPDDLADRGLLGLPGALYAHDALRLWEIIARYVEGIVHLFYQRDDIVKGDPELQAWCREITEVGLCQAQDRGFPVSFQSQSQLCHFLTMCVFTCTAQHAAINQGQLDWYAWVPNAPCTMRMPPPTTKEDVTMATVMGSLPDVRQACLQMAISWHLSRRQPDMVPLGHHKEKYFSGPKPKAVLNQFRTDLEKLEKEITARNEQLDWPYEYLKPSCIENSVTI
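Purified human 12hLO at 150 nM in 25 mM Hepes, 0.01% Triton X-100, pH 7.0, preincubated 15 min at room temperature with compound. Reaction started with 40 uM arachidonic acid, 30 min at room temperature. Hydroperoxide measured by Fe-xylenol orange, 573/405 nm absorbance ratio.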
DT40 TDP1 no CPT: qHTS for Inhibitors of human tyrosyl-DNA phosphodiesterase 1 (TDP1): qHTS in cells in absence of CPT; AID 686978, 2013; DT40 Tdp1-/- hTDP1 cells, no CPT, ATP luminescence, 48 h; hit rate 15% among 420,000; Potency, µM (titrated, usually from 46.2 µM), for the others: at the top dose activity change, negative = growth inhibition, hits mostly inhibitors; further: potency means the concentration at half of the fitted maximal effect; nearly all actives have a fitted effect of over 55% in size
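Stably hTDP1-transfected Tdp1-null chicken DT40 cells were treated with library compounds minus camptothecin and grown for at least 48 hr at 37 °C, after which cellular ATP was quantified by luminescence.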
DT40 TDP1 CPT: growth inhibition of DT40 Tdp1-/-;hTDP1 cells with camptothecin (screen for TDP1 inhibitors); chicken DT40 Tdp1-/-;hTDP1 cells + 20 nM CPT, ATP luminescence, 48 h; Potency, µM (series often up to 46.2 µM), inactives show top-dose activity change, negative = growth inhibition, most hits filed as inhibitors; hit rate 12% among 420,000; further: potency means the concentration at half of the fitted maximal effect; nearly all actives have a fitted effect of over 55% in size
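Cell growth measured by CellTiter-Glo luminescence after a minimum 48 h, 37 C compound exposure with 20 nM CPT in Tdp1-knockout DT40 cells stably expressing hTDP1, seeded 400/well; qHTS titration format.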
Active calls of the source: *; [ ] = another dose, or the depositor's remark. Shown is part of a subset that was picked to be rich in hits. Unless noted, the call rests on the fitted dose curve; in most records, active means well fitted curve in the direction sought with a large enough effect; inconclusive means small, poorly fitted or top-dose-only effect, or another doubt; inactive means no such curve, though single readings can be large; an effect the other way counts as inactive or inconclusive. Unless noted, on the % scale 0 is the no-effect control and ±100 the full control effect.

`COc1ccc(NC(=O)c2cn(CC(C)C)c(=O)c3cc(OC)c(OC)cc23)cc1Cl` gave 12-LOX inh -16%, DT40 TDP1 no CPT 21µM* and DT40 TDP1 CPT 21µM*.
`CCOc1ccc(-c2nnc(SCC(=O)c3ccccc3)n2-c2ccccc2)cc1` gave 12-LOX inh inconclusive, DT40 TDP1 no CPT 6.5µM* and DT40 TDP1 CPT inconclusive.
Cc1ccc(CN2C(=O)NC3(CCN(C(=O)c4cccc(C#N)c4)CC3)C2=O)cc1 was read as 12-LOX inh -3%.
For O=[N+]([O-])c1ccccc1/C=C/c1ccc2ccccc2n1 the results were IL1B secr inh -79*, HT1080 IDH1KD tx -21%, HT1080-NT tox inconclusive, 12-LOX inh -2%, DT40 TDP1 no CPT inconclusive and DT40 TDP1 CPT -40%.
For Clc1ccc2c(NCCNC3CCCCC3)ccnc2c1 the results were IL1B secr inh -95*, HT1080 IDH1KD tx 21µM*, HT1080-NT tox 15µM*, 12-LOX inh inconclusive, DT40 TDP1 no CPT 15µM* and DT40 TDP1 CPT 16µM*.
`O=C(CSc1nnnn1-c1cccc2c1CCCC2)N1CCOCC1` gave IL1B secr inh 20, HT1080 IDH1KD tx 0%, HT1080-NT tox 0%, 12-LOX inh -6%, DT40 TDP1 no CPT -27% and DT40 TDP1 CPT -13%.
Screening O=C(NCc1ccccc1)O[C@H]1COCCN(c2nc3ccccc3o2)C1 returned 12-LOX inh 15%[176 µM].
For COc1ccc(-c2ncc(CN3CCC(CO)(Cc4cccc(OC)c4)CC3)cn2)cc1 the results were IL1B secr inh 3, HT1080 IDH1KD tx inconclusive, HT1080-NT tox -24%, 12-LOX inh 1%, DT40 TDP1 no CPT inconclusive and DT40 TDP1 CPT inconclusive.
For CN1[C@@H](CCC(=O)NCc2ccccc2)CNC(=O)[C@@H]2[C@H]1CCN2C1CCOCC1 the results were 12-LOX inh 39%[176 µM].
CC1CCCN(C(=O)C2CCN(c3ncnc4c3nc3n4CCCCC3)CC2)C1 (stereo not drawn) was read as IL1B secr inh -3, HT1080 IDH1KD tx 0%, HT1080-NT tox -7%, 12-LOX inh 5%, DT40 TDP1 no CPT 23µM* and DT40 TDP1 CPT inconclusive.
Screening Cc1oc2c(c1C(=O)NCc1cccnc1)CN(Cc1ccc(F)cc1)CC2 returned 12-LOX inh 9%.
Screening CCOc1ccc2oc(C(=O)NNC(=O)c3ccccc3O)c(C)c2c1 returned IL1B secr inh 31, HT1080 IDH1KD tx -29%, HT1080-NT tox inconclusive, 12-LOX inh -26%, DT40 TDP1 no CPT 26µM* and DT40 TDP1 CPT inconclusive.
For O=C(COC(=O)c1ccccc1SCC(=O)N1CCCC1)Nc1ccc(OC(F)F)cc1 the results were IL1B secr inh 0, HT1080 IDH1KD tx 5%, HT1080-NT tox -4%, 12-LOX inh -3%, DT40 TDP1 no CPT inconclusive and DT40 TDP1 CPT -16%.
COc1ccc([C@@H]2[C@@H]3C(=O)N(C(C)(C)C)C(=O)[C@@H]3[C@]3(CC(C)C)C(=O)N(c4ccc(C(F)(F)F)cc4)C(=O)N23)cc1 was read as IL1B secr inh 8, HT1080 IDH1KD tx 4%, HT1080-NT tox 8%, 12-LOX inh -1%, DT40 TDP1 no CPT inconclusive and DT40 TDP1 CPT -28%.
`COc1ccc(C(=O)Nc2ccc(Cl)cc2C(=O)NCc2ccco2)cc1` gave IL1B secr inh 25, HT1080 IDH1KD tx -2%, HT1080-NT tox -28%, 12-LOX inh -3%, DT40 TDP1 no CPT 6.5µM* and DT40 TDP1 CPT 5.2µM*.
Screening O=C(NCc1nc2ccccc2[nH]1)C1=C[C@H](c2csc3ccccc23)C[C@H](OCc2ccc(CO)cc2)O1 returned IL1B secr inh -29, HT1080 IDH1KD tx -19%, HT1080-NT tox -5%, 12-LOX inh -4%, DT40 TDP1 no CPT 15µM* and DT40 TDP1 CPT inconclusive.
For COc1ccccc1N(CC(=O)NCCSCc1ccco1)S(=O)(=O)c1ccccc1 the results were IL1B secr inh 0, HT1080 IDH1KD tx 1%, HT1080-NT tox 21%, 12-LOX inh -2%, DT40 TDP1 no CPT 16µM* and DT40 TDP1 CPT 18µM*.
`Cc1ccc2c(C)c(C(=O)N(Cc3cccs3)C3CCS(=O)(=O)C3)oc2c1` (stereo not drawn) gave IL1B secr inh inconclusive, HT1080 IDH1KD tx -22%, HT1080-NT tox -17%, 12-LOX inh 0%, DT40 TDP1 no CPT inconclusive and DT40 TDP1 CPT inconclusive.
Screening CC(=O)c1ccc(N2CCN(C(C(=O)O)c3cn(C)c4ccc(C(=O)O)cc34)CC2)cc1 (stereo not drawn) returned 12-LOX inh 1%.
`Cc1cccc(N2CCN(CC(O)COc3ccccc3Cl)CC2)c1` (stereo not drawn) gave IL1B secr inh 0, HT1080 IDH1KD tx -4%, HT1080-NT tox -2%, 12-LOX inh 0%, DT40 TDP1 no CPT 16µM* and DT40 TDP1 CPT inconclusive.
`O=c1c(-c2ccco2)nc2ccccc2n1/C=C(/c1ccc(C(F)(F)F)cc1)n1c(=O)[nH]c2ccccc21` gave 12-LOX inh 16µM*.
Cc1ccc(-c2cccc(COc3cnc4c(ccn4CC(=O)O)c3)c2)cc1 was read as 12-LOX inh -7%[176 µM].
`O=c1cc(CN2CCN(C/C=C/c3ccccc3)CC2)c2cc(O)ccc2o1` gave IL1B secr inh -54*, HT1080 IDH1KD tx inconclusive, HT1080-NT tox 26µM*, 12-LOX inh -6%, DT40 TDP1 no CPT inconclusive and DT40 TDP1 CPT inconclusive.
`Cc1cccc2cc(CN(CC3CCCO3)C(c3nnnn3Cc3ccco3)C(C)C)c(=O)[nH]c12` (stereo not drawn) gave IL1B secr inh -61*, HT1080 IDH1KD tx inconclusive, HT1080-NT tox inconclusive, 12-LOX inh inconclusive, DT40 TDP1 no CPT 15µM* and DT40 TDP1 CPT 16µM*.
Screening COC(=O)[C@]1(C#N)CC(=O)N([C@H](c2ccccc2)[C@H](O)c2ccccc2)[C@@H]1c1ccccc1 returned 12-LOX inh 2%.
COc1cccc(-c2nc(N3CCN(c4ccccc4)CC3)c3ccccc3n2)c1O was read as IL1B secr inh 32, HT1080 IDH1KD tx 7%, HT1080-NT tox 1%, 12-LOX inh 10%, DT40 TDP1 no CPT 16µM* and DT40 TDP1 CPT inconclusive.
